For 30 molecules, Inhibition results are on record in ChEMBL document CHEMBL1157539, “Thousands of chemical starting points for antimalarial lead identification” (Nature, 2010).

Assay type in all cases: functional
Test [1] has as its system Plasmodium falciparum. Kind of test: GSK_TCMDC: Inhibition of Plasmodium falciparum 3D7 in whole red blood cells, using parasite LDH activity as an index of growth. Test compounds present at 2uM.
For test [2], the system named is Plasmodium falciparum. The test can be described thus: GSK_TCMDC: Inhibition of Plasmodium falciparum Dd2 in whole red blood cells, using parasite LDH activity as an index of growth. Test compounds present at 2uM.
The next test has as its system HepG2. Kind of test: GSK_TCMDC: Percent inhibition of human HepG2 cell line. Test compounds present at 10uM.

One may read the Inhibition as the relative decrease from the control value, in per cent. The low end stands for a weak effect, the high end for a strong effect.

With `COCCn1c(Sc2ncnc3sccc23)nc2ccccc21`, the Inhibition is listed as 95% with Plasmodium falciparum [1], 72% with Plasmodium falciparum [2] and 0% in the test with HepG2.

On to `CNc1ccc(CNCc2ccc(-c3ccc(-c4nc5cccc(C)c5[nH]4)s3)cc2)cc1.O=C(O)C(F)(F)F`, for which the Inhibition in the test on Plasmodium falciparum [1] was 100%; with Plasmodium falciparum [2] it was 94%; with HepG2, 29%.

As for `CCc1ccc(S(=O)(=O)Nc2ccc(CCN3CCC(N4CCCCC4)CC3)cc2)cc1`, the Inhibition with Plasmodium falciparum [1] is on record as 100%; with Plasmodium falciparum [2], 13%; in the test on HepG2 it was 35%.

Turning to `CNC(=S)NCc1cnc2ccccn12`, the Inhibition was 97% in the test on Plasmodium falciparum [1], 0% with Plasmodium falciparum [2] and 0% in the test with HepG2.

`N=c1c(C(=O)NCc2ccccc2)cc2c(=O)n3ccccc3nc2n1CCc1ccccc1`: the Inhibition is recorded as 99% with Plasmodium falciparum [1], 25% in the test with Plasmodium falciparum [2] and 5% in the test on HepG2.

For the molecule `N#Cc1ccc2[nH]c(-c3cc(-c4cccc(F)c4)cnc3N)nc2c1.O=C(O)C(F)(F)F`, the results for the Inhibition in the test with Plasmodium falciparum [1], with Plasmodium falciparum [2] and in the test on HepG2 were 100%, 93% and 46%, respectively.

`CCc1ccc(C2CCN(CCCCNC(=O)c3ccc(NC(=O)c4ccc(Cl)cc4)cc3)CC2)c(OCC(=O)OC)c1`: the Inhibition with Plasmodium falciparum [1] is on record as 95%; in the test with Plasmodium falciparum [2], 12%; in the test on HepG2 it was 32%.

On to `CCN(CC)CCCC(C)Nc1c2ccccc2nc2c1ccc1ccccc12.Cl` (stereo not given), for which the Inhibition in the test with Plasmodium falciparum [1] is given as 96%; in the test with Plasmodium falciparum [2], 34%; in the test with HepG2, 18%.

On to `COc1c(C(=O)NC2CCN(Cc3ccccc3)C2)cnc2ccccc12.Cl` (stereo not given), for which the Inhibition was determined as 86% with Plasmodium falciparum [1], 12% in the test with Plasmodium falciparum [2] and 2% in the test with HepG2.

Consider `Cc1ccccc1C1CCN(C2CCC(NC(=O)c3ccc(-c4cccs4)s3)CC2)CC1` (stereo not given), for which the Inhibition in the test with Plasmodium falciparum [1] turned out to be 100%; in the test on Plasmodium falciparum [2], 54%; with HepG2, 58%.

`Cn1c(=O)c(-c2c(Cl)cccc2Cl)cc2cnc(Nc3ccc(N4CCOCC4)cc3)nc21`: the Inhibition in the test with Plasmodium falciparum [1] is on record as 98%; in the test with Plasmodium falciparum [2], 97%; with HepG2 it was 64%.

As for `COc1cc2nc(N3CCC(C(N)=O)CC3)nc(NCc3ccccc3)c2cc1OC`, the figures for the Inhibition with Plasmodium falciparum [1], in the test on Plasmodium falciparum [2] and in the test with HepG2 were 100%, 23% and 23%, respectively.

Consider `Cc1cccc2nc(-c3ccc(-c4ccc(CNCC(C)C)cc4)cc3)[nH]c12.O=C(O)C(F)(F)F`, for which the Inhibition in the test with Plasmodium falciparum [1] amounted to 100%; in the test on Plasmodium falciparum [2], 90%; in the test on HepG2, 14%.

Take `Fc1ccc2[nH]c(-c3cccc(-c4cccc(CNCCN5CCNCC5)c4)c3)nc2c1.O=C(O)C(F)(F)F`: the Inhibition was 94% in the test on Plasmodium falciparum [1], 4% in the test on Plasmodium falciparum [2] and 18% in the test with HepG2.

For the molecule `Cc1ccc(NCc2cccc(F)c2)cc1S(=O)(=O)N[C@@H]1CCN(C#N)C1`, the Inhibition is 89% in the test on Plasmodium falciparum [1], 83% in the test with Plasmodium falciparum [2] and 13% in the test on HepG2.

As to `O=C(O)C(F)(F)F.c1cncc(CCNCc2ccc(-c3ccc(CNC4Cc5ccccc5C4)cc3)cc2)c1`, the Inhibition in the test on Plasmodium falciparum [1] turned out to be 92%; in the test on Plasmodium falciparum [2], 29%; in the test with HepG2 it was 32%.

Turning to `CCC[C@@H]([C@@H](CC1CCC(C)CC1)C(=O)N[C@@H](CO)C(=O)Nc1nccs1)N(O)C=O` (stereo not given in full), the Inhibition with Plasmodium falciparum [1] is on record as 100%; in the test with Plasmodium falciparum [2] it was 84%; in the test on HepG2 it was 0%.

As to `Cl.O=C(/C=C/c1cccc(Cl)c1)Nc1ccc2nc(CN3CCCC3)ccc2c1`, the Inhibition was found to be 99% in the test with Plasmodium falciparum [1], 42% in the test with Plasmodium falciparum [2] and 47% in the test with HepG2.

Consider `N#Cc1c(N)n(CCc2ccc(F)cc2)c2nc3ccccc3nc12`, for which the Inhibition is on record as 92% in the test on Plasmodium falciparum [1], 36% in the test with Plasmodium falciparum [2] and 8% in the test with HepG2.

With `COc1ccc(-c2ccc(CNCc3ccsc3)cc2)cc1S(=O)(=O)NCCN1CCCC1.O=C(O)C(F)(F)F`, the Inhibition in the test on Plasmodium falciparum [1] was 94%; in the test on Plasmodium falciparum [2], 30%; with HepG2, 22%.

For the molecule `CC1(C)N=C(N)N=C(N)N1c1ccc(I)cc1.Cl`, the Inhibition in the test on Plasmodium falciparum [1] is reported as 92%; in the test with Plasmodium falciparum [2] it was 1%; with HepG2, 16%.

As for `CCNc1cc(C)nc(Nc2ccc(NC(=O)c3c(F)cccc3Cl)cc2)n1`, the Inhibition worked out at 100% in the test with Plasmodium falciparum [1], 89% with Plasmodium falciparum [2] and 49% with HepG2.

Consider `COc1ccc(Br)cc1C1Nc2ccc3ccccc3c2C2=C1C(=O)CC(c1ccccc1)C2` (stereo not given), for which the Inhibition was determined as 100% in the test on Plasmodium falciparum [1], 96% in the test on Plasmodium falciparum [2] and 25% in the test on HepG2.

As for `COc1ccccc1CC1CCCN(C2CCC(NC(=O)c3cc4ccccc4[nH]3)CC2)C1` (stereo not given), the Inhibition in the test on Plasmodium falciparum [1] is reported as 98%; in the test on Plasmodium falciparum [2] it was 21%; in the test with HepG2, 23%.

Turning to `CCNc1c2ccc(Cl)cc2nc2ccc(OC)cc12.Cl`, the Inhibition was 99% in the test on Plasmodium falciparum [1], 100% with Plasmodium falciparum [2] and 16% in the test with HepG2.

With `COc1ccc(NC(=O)Nc2nc3ccccc3s2)cc1N1CCN(C)CC1`, the results for the Inhibition with Plasmodium falciparum [1], in the test with Plasmodium falciparum [2] and in the test on HepG2 were 95%, 22% and 6%, respectively.

On to `CN(C)CCOc1ccc2nc(-c3cccc(OCc4ccccc4)c3)[nH]c2c1C#N`, for which the Inhibition was 100% with Plasmodium falciparum [1], 86% with Plasmodium falciparum [2] and 48% with HepG2.

Take `CCOc1ccc2c(=NN=Cc3cccc(F)c3)cc(C)[nH]c2c1`: the figures for the Inhibition in the test with Plasmodium falciparum [1], in the test with Plasmodium falciparum [2] and in the test with HepG2 were 100%, 100% and 0%, respectively.

As to `O=C(O)/C=C\C(=O)O.c1ccc(COc2ccnc(NCCCOc3cccc(CN4CCCCC4)c3)c2)cc1`, the figures for the Inhibition with Plasmodium falciparum [1], in the test on Plasmodium falciparum [2] and with HepG2 were 100%, 51% and 22%, respectively.

Take `COc1ccc(-c2ccccc2CNc2nc(NCCc3ccc(O)cc3)nc(N3CCNCC3)n2)cc1.O=C(O)C(F)(F)F`: the Inhibition worked out at 86% in the test with Plasmodium falciparum [1], 3% with Plasmodium falciparum [2] and 48% with HepG2.
